Here are results for 21 compounds from PubChem BioAssay (NCI).

The panel holds about 79,000 compounds, 15% with a hit somewhere; the sample as a whole holds those more often. Unmarked numbers belong to inactive results. Activity calls are given as the source filed them. No stated cut-off is given here; in the data, active means growth inhibition above about 70%; inactive means the rest.

Experiment [1] can be described thus: NCI Yeast Anticancer Drug Screen. Data for the rad50 strain (AID 155).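 Further: 0% = growth of vehicle-only cultures of the same strain.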 The note with it: S. cerevisiae rad50 strain growth inhibition; at 50.0 µM; hits give high values. The gist of the method:
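Genetically altered yeast (DNA repair pathway); compound treatment; growth inhibition vs vehicle ctrl.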

A short description of experiment [2]: NCI Yeast Anticancer Drug Screen. Data for the mec2-1 strain (AID 157). The note with it: S. cerevisiae mec2-1 strain, at 50.0 µM, hits give high values. In short, it runs like this:
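Readout is yeast growth inhibition, normalised to vehicle-treated controls, in the mec2-1 strain exposed to compound.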

Experiment [3] in a line: NCI Yeast Anticancer Drug Screen. Data for the sgs1 mgt1 strain (AID 161).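 Further: 0% = growth of cultures given vehicle only.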 The note with it: S. cerevisiae sgs1 mgt1 strain, at 50.0 µM, hits give high values. The gist of the method:
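Compounds are added to genetically altered yeast, and growth is compared with cultures given vehicle alone to give percent inhibition.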

Experiment [4] is described as follows: NCI Yeast Anticancer Drug Screen. Data for the cln2 rad14 strain (AID 165).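 Further: 0% = growth equal to vehicle treated cultures.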 The note with it: S. cerevisiae cln2 rad14 strain, at 50.0 µM, hits give high values. The gist of the method:
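Relative to vehicle controls, growth inhibition of compound-treated cln2 rad14 yeast was recorded.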

Experiment [5] is described as follows: NCI Yeast Anticancer Drug Screen. Data for the bub3 strain (AID 167). Particulars: S. cerevisiae bub3 mutant strain, at 50.0 µM, hits give high values. The gist of the method:
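Yeast carrying a defined mutation is treated with each compound, and growth is compared with that of vehicle-exposed cells to give inhibition.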

A short description of experiment [6]: NCI Yeast Anticancer Drug Screen. Data for the mlh1 rad18 strain (AID 175). Particulars: S. cerevisiae mlh1 rad18 strain growth inhibition; at 50.0 µM; hits give high values. The gist of the method:
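Test agents were incubated with a yeast strain of defined genotype (DNA damage repair defect). Inhibition of growth was derived by comparison with vehicle-exposed cultures.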

On to `O=C(COc1cccc(Cl)c1)Nc1cccc(NC(=O)c2ccc(S(=O)(=O)F)cc2)c1`, for which the growth inhibition in experiment [1] was 2.75%; in experiment [2], 5.95%; in experiment [3], -6.85%; in experiment [4], -17.2%; in experiment [5] it was -5.75%; in experiment [6], 9.2%.

As to `O=C(Nc1ccc(N(CCCl)CCCl)cc1)c1ccc([N+](=O)[O-])cc1`, the growth inhibition is 20.1% in experiment [1]; 0.75% in experiment [2]; 3% in experiment [3]; -23.6% in experiment [4]; -1.05% in experiment [5]; -2.6% in experiment [6].

Turning to `O=C(O)C(F)F`, the growth inhibition in experiment [1] is -16.9%; in experiment [2], -1.2%; in experiment [3], -18.2%; in experiment [4], -31%; in experiment [5], -15.3%; in experiment [6], -3.15%.

With `NNC(=O)Nc1ccc([N+](=O)[O-])cc1[N+](=O)[O-]`, the growth inhibition in experiment [1] was 63.8%; in experiment [2], 0%; in experiment [3], 34.7%; in experiment [4] it was 20.2%; in experiment [5], 38.4%; in experiment [6] it was 20.5%.

In the case of `O=[As](O)(O[As](=O)(O)c1ccccc1)c1ccccc1`, the growth inhibition in experiment [1] is 24.4%; in experiment [2], 18.1%; in experiment [3], 17.1%; in experiment [4], 5%; in experiment [5], -0.05%; in experiment [6], 28.5%.

Consider `COC(=O)c1cc([N+](=O)[O-])cc([N+](=O)[O-])c1`, for which the growth inhibition is 9% in experiment [1]; 32.2% in experiment [2]; 16.5% in experiment [3]; -8.4% in experiment [4]; 18.4% in experiment [5]; 34.1% in experiment [6].

As for `CN1CN(c2ccccc2)C2(CCN(CCCN(C)c3ccc(F)cc3)CC2)C1=O`, the growth inhibition in experiment [1] was 0.1%; in experiment [2], -0.4%; in experiment [3], 6.35%; in experiment [4] it was 5.85%; in experiment [5] it was 3.35%; in experiment [6] it was 17.3%.

`Nc1ccc(Oc2ccc(N)cc2)cc1`: the growth inhibition was 3.1% in experiment [1]; 10% in experiment [2]; 14.6% in experiment [3]; 11.7% in experiment [4]; 12.4% in experiment [5]; 26.1% in experiment [6].

On to `c1ccc2c(C3NCCc4[nH]cnc43)cccc2c1` (stereo unspecified), for which the growth inhibition in experiment [1] was 3.7%; in experiment [2], 1.85%; in experiment [3], -9.45%; in experiment [4], -18.3%; in experiment [5] it was -32%; in experiment [6] it was 4.65%.

`COc1ccc(CC(N)c2ccc(OC)cc2)cc1` (stereo unspecified): the growth inhibition was -50% in experiment [1]; 0.8% in experiment [2]; -40% in experiment [3]; -24.8% in experiment [4]; -11.3% in experiment [5]; -2.4% in experiment [6].

As for `C=CC1CC=CCC1` (stereo unspecified), the growth inhibition in experiment [1] was -7.1%; in experiment [2], -5.2%; in experiment [3], 9.15%; in experiment [4], -25.2%; in experiment [5], -0.55%; in experiment [6], -11.9%.

Regarding `CCOC(=O)/C=C/CP(=O)(OCC)OCC`, the growth inhibition in experiment [1] was 7.9%; in experiment [2] it was -11.5%; in experiment [3], 15.2%; in experiment [4], 11.3%; in experiment [5], 9.55%; in experiment [6] it was 18.2%.

On to `CCOC(C(=O)O)(c1ccccc1)c1ccccc1`, for which the growth inhibition was -0.55% in experiment [1]; 22.2% in experiment [2]; 18.5% in experiment [3]; -10.1% in experiment [4]; 19.5% in experiment [5]; 22.8% in experiment [6].

For `COc1ccc(CCN2CCOCC2)cc1`, the growth inhibition in experiment [1] was 31.9%; in experiment [2] it was 2.15%; in experiment [3] it was 47.8%; in experiment [4] it was 9.25%; in experiment [5], 34%; in experiment [6], 34.2%.

With `CCCc1c(C#N)c(S)[nH]c(=S)c1C#N`, the growth inhibition in experiment [1] was 33.4%; in experiment [2] it was 20.4%; in experiment [3], 13.6%; in experiment [4] it was -5.65%; in experiment [5], 4.55%; in experiment [6], 16.2%.

Turning to `COc1ccc2ccc([Se]c3ccc4ccc(OC)cc4c3)cc2c1`, the growth inhibition is -1.25% in experiment [1]; -22.4% in experiment [2]; -1.85% in experiment [3]; 4.45% in experiment [4]; 7.55% in experiment [5]; -1.1% in experiment [6].

As to `COCC(C)OC(=O)Cc1ccccc1` (stereo unspecified), the growth inhibition in experiment [1] was -10.9%; in experiment [2], -8.2%; in experiment [3], -8.6%; in experiment [4], -85.6%; in experiment [5], -49.1%; in experiment [6], -31.1%.

Regarding `OCC1OC(n2nnc3cc(Cl)c(Cl)cc32)C(O)C1O` (stereo unspecified), the growth inhibition was 7.3% in experiment [1]; -0.8% in experiment [2]; 5.85% in experiment [3]; 11.3% in experiment [4]; 18.8% in experiment [5]; 21.7% in experiment [6].

Turning to `CCCc1ccc(CCN)cc1`, the growth inhibition in experiment [1] was -8.55%; in experiment [2], -9%; in experiment [3] it was -15.1%; in experiment [4], -9.45%; in experiment [5], -2.3%; in experiment [6] it was -23.2%.

Take `Nc1nc(-c2ccccc2)c[se]1`: the growth inhibition in experiment [1] is 63.6%; in experiment [2], 32.3%; in experiment [3], 30.6%; in experiment [4], 16.6%; in experiment [5], -7.65%; in experiment [6] it was 31.4%.

Take `[C-]#[O+].[C-]#[O+].[C-]#[O+].[CH3][Sn]([c]1ccccc1)[c]1ccccc1.[W].[c-]1[c-][c-][cH-][c-]1`: the growth inhibition in experiment [1] was 98.2% (active); in experiment [2], 99.3% (active); in experiment [3] it was 98.5% (active); in experiment [4], 97.5% (active); in experiment [5], 99.3% (active); in experiment [6], 97.5% (active).
